# Inconclusive results are not listed. Activity calls are given as the source filed them. Unless noted, calls come from the whole dose curve; as a rule, active = well fitted curve in the direction sought with a large enough effect; inconclusive = small, poorly fitted or top-dose-only effect, or another doubt; inactive = no such curve, though single readings can be large; an effect the other way counts as inactive or inconclusive.
# Experiments:
# [1] = biological target: Bile acid receptor (Homo sapiens) (UniProt Q96RI1); assay: qHTS assay for small molecule antagonists of farnesoid X receptor signaling (AID 588526; calls by dose curve; note: % is set by controls: 0 for no effect and ±100 for the full control effect)
# How it was run: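 Concentration-response titrations were fitted to the Hill equation for half-maximal inhibition and maximal response, with data normalised to 50 uM chenodeoxycholic acid and DMSO control wells. Cells: FXR-UAS-bla HEK293T, dialyzed FBS.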
# [2] = biological target: Glucocorticoid receptor (Homo sapiens) (UniProt P04150); assay: qHTS assay for small molecule agonists of glucocorticoid receptor signaling (AID 588532; active = well fitted curve in the direction sought with a large enough effect in the signal ratio, with a control signal flat; the % refers to the signal ratio;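 note: 100% = dexamethasone at 0.1 µM and 0% = DMSO only wells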); details: HeLa MMTV-bla, beta-lactamase ratio, agonist, 18 h; stronger effect = higher value; percent of dexamethasone control, DMSO zero
# How it was run: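 Stimulation of a glucocorticoid response element-driven beta-lactamase gene was measured in HeLa cells. Responses were scaled between DMSO basal and 0.1 uM dexamethasone, then fitted for half-maximal stimulation.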
# [3] = qHTS assay for small molecule antagonists of peroxisome proliferator-activated receptor delta signaling (AID 588535; active = well fitted inhibition curve with a large enough effect in the signal ratio, with a control signal flat, not every such curve was filed as active; the % refers to the signal ratio;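 for max response: cells co-treated with a PPAR-delta agonist as stimulator during compound exposure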); details: HEK293T PPARd-UAS-bla, beta-lactamase FRET ratio, 18 h; 460 nm channel
# How it was run: (§1)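 GeneBLAzer PPAR-delta-UAS-bla HEK293T cells in medium with 2% charcoal/dextran FBS were preincubated 5 hrs at 37 C, then given compounds, incubated 18 hrs at 37 C, and read by CCF4 beta-lactamase fluorescence; IC50 from Hill fits.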
# [4] = biological target: Peroxisome proliferator-activated receptor delta (Homo sapiens) (UniProt Q03181); assay: as above
# How it was run: as §1
# [5] = biological target: Peroxisome proliferator-activated receptor gamma (Homo sapiens) (UniProt P37231); assay: qHTS assay for small molecule antagonists of peroxisome proliferator-activated receptor gamma signaling (AID 588537; active = well fitted inhibition curve with a large enough effect in the signal ratio, with a control signal flat, not every such curve was filed as active; the % refers to the signal ratio;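 note: reporter cells co-stimulated with 50 nM rosiglitazone agonist during compound treatment; % of control where 0% means no effect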)
# How it was run: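 PPAR-gamma-UAS-bla HEK293 cells (3000/well, 1% charcoal/dextran-stripped FBS) were preincubated 6-6.5 h at 37 C, given titrated compounds, then stimulated with 50 nM rosiglitazone for 16 h. Beta-lactamase activity was read with CCF4 dye; IC50 came from Hill fits.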
# [6] = biological target: Vitamin D3 receptor (Homo sapiens) (UniProt P11473); assay: qHTS assay for small molecule antagonists of vitamin D receptor signaling (AID 588541; calls by dose curve;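 note: receptor activated by calcitriol during compound treatment; % is set by controls: 0 for no effect and ±100 for the full control effect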)
# How it was run: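 VDR-UAS-bla HEK293T cells (2000/well, 2% charcoal-stripped FBS) were treated with titrated compounds plus 1-alpha,25-dihydroxyvitamin D3 (50 nM or 3 nM final) for 16 h at 37 C. CCF4 beta-lactamase fluorescence was read; Hill fits gave IC50.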
# [7] = biological target: Vitamin D3 receptor (Homo sapiens) (UniProt P11473); assay: qHTS assay for small molecule agonists of vitamin D receptor signaling (AID 588543; calls by dose curve;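 note: 0% = DMSO basal and 100% = reference agonist control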)
# How it was run: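 GeneBLAzer VDR-UAS-bla HEK293T cells in 2% charcoal-stripped FBS medium were dosed with compound titrations for 16 h at 37 °C; CCF4 β-lactamase readout (405 nm ex, 460/530 nm em). EC50 and efficacy from Hill fits, normalized to 50 nM calcitriol (100%) and DMSO (0%).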
# [8] = qHTS assay for small molecule agonists of retinoid X receptor alpha signaling (AID 588544; calls by dose curve;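 for activation: 0% = DMSO basal wells and 100% = reference agonist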); details: HEK293T RXRa-UAS-bla, beta-lactamase reporter, 18 h; 530 nm emission
# [9] = biological target: Retinoic acid receptor RXR-alpha (Homo sapiens) (UniProt P19793); assay: as above
# [10] = biological target: Thyroid hormone receptor beta (Homo sapiens) (UniProt P10828); assay: qHTS assay for small molecule agonists of thyroid hormone receptor beta signaling (AID 588545; calls by dose curve)
# How it was run: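 HEK 293 TR-UAS-bla; agonist mode; 18 hrs, 37 C; CCF4, ex 405/em 460 and 530 nm; norm. T3 10 nM = 100%, DMSO = 0%; Hill fit → EC50, efficacy.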
# [11] = biological target: Thyroid hormone receptor beta (Homo sapiens) (UniProt P10828); assay: qHTS assay for small molecule antagonists of thyroid hormone receptor beta signaling (AID 588547; active = well fitted inhibition curve with a large enough effect in the signal ratio, with a control signal flat, not every such curve was filed as active; the % refers to the signal ratio;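 note: cells stimulated with 0.4 nM T3 agonist during compound exposure; % is set by controls: 0 for no effect and ±100 for the full control effect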); details: TR-UAS-bla HEK293, beta-lactamase ratio, antagonist mode, 18 h
# How it was run: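 TR-UAS-bla GripTite HEK293 cells in 2% charcoal/dextran FBS medium were preincubated 4 h at 37 C, given compound (0.59 nM to 92 uM) plus 0.4 nM T3 (final) for 18 h, then CCF4 for 2 h at RT; Hill fit gave IC50.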
# [12] = biological target: Luciferin 4-monooxygenase (Photinus pyralis) (UniProt P08659); assay: Biochemical firefly luciferase enzyme assay for NPC (AID 624030);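 note: purified P. pyralis luciferase at 10 nM with luciferin and ATP substrate; 0% = DMSO and -100% = full luciferase inhibition by PTC124 control; nearly all actives have a fitted effect of over 70% in size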
# How it was run: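 Counter-screen for direct inhibition of the luciferase enzyme by approved-drug library compounds, run at 10 nM enzyme in 50 mM Tris acetate (final). Luminescence was read within 5 min of enzyme-buffer addition and normalized to PTC124 versus DMSO (0%).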
# [13] = qHTS assay for small molecule agonists of the antioxidant response element (ARE) signaling pathway (AID 651741; active = well fitted activation curve with a large enough effect in the signal ratio; the % refers to the signal ratio; note: potency is the fitted concentration of half-maximal effect)
# How it was run: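 ARE-bla HepG2 cells (beta-lactamase reporter under ARE control) were plated at 2,000 cells/well, preincubated 5 h at 37 C/5% CO2, then treated with DMSO-dissolved compounds for 16 h at 37 C; LiveBLAzer B/G FRET substrate added, fluorescence read after 2 h at room temperature.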
# [14] = qHTS assay for small molecule activators of the p53 signaling pathway (AID 651743; active = well fitted activation curve with a large enough effect in the signal ratio, not every such curve was filed as active; the % refers to the signal ratio; note: % of control where 0% means no effect); details: HCT-116 p53RE-bla, beta-lactamase FRET ratio, 16 h; stronger effect = higher value
# How it was run: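 p53RE-bla HCT-116 cells with a stably integrated beta-lactamase reporter under p53 response elements were plated, rested 5 hours at 37 C/5% CO2, then exposed to compounds in DMSO for 16 hours at 37 C. LiveBLAzer B/G FRET substrate was read after 2 hours at room temperature.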
# [15] = qHTS assay for environmental chemicals that activate the Aryl hydrocarbon Receptor (AhR) signaling pathway (AID 651777); details: 1A2-DRE human hepatoma cells, luciferase, 24 h; stronger effect = higher value; note: % of control where 0% means no effect; nearly all actives have a fitted effect of over 15% in size
# How it was run: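 Concentration–response screening used 1,200 1A2-DRE cells per well, 24 hr compound exposure (37 C, 5% CO2), and One-Glo luminescence as the AhR-driven CYP1A2 reporter signal.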
# [16] = biological target: Peroxisome proliferator-activated receptor alpha (Homo sapiens) (UniProt Q07869); assay: qHTS assay for small molecule agonists of the peroxisome proliferator-activated receptor alpha (PPARalpha) signaling pathway (AID 651778); details: PathHunter PPARalpha complementation, chemiluminescence, 6 h; stronger effect = higher value; note: % of control where 0% means no effect
# How it was run: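 Cells plated at 2,000/well and held overnight at 37 C, 5% CO2, then compound added by pin tool for 6 hr; after PathHunter detection reagent and 60 min at room temperature, chemiluminescence from enzyme complementation was read.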
# [17] = qHTS assay for small molecule agonists of the antioxidant response element (ARE) signaling pathway measured by Nrf2-dependant transcriptional activity - cell viability counter screen (AID 720653; active = well fitted curve in the direction sought with a large enough effect in the repeat runs; an effect the other way counts as inactive or inconclusive; note: % is set by controls: 0 for no effect and ±100 for the full control effect); details: ARE-bla HepG2 viability, CellTiter-Glo ATP luminescence, 16 h; stronger effect = lower value
# How it was run: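 ARE-bla HepG2 cells (2,000/well) rested 5 hrs at 37C/5% CO2, then exposed to compounds in DMSO for 16 hrs. Viability was read in the same wells as intracellular ATP by luminescence, 30 min at room temperature after reagent addition.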
# [18] = qHTS Assay for Identifying Gametocytocidal Compounds (AID 743244);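 note: % is set by controls: 0 for no effect and ±100 for the full control effect; actives lower the fluorescent signal which means gametocytes are killed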; details: P. falciparum 3D7 stage III-V gametocytes, alamarBlue, 72 h; max response: stronger effect = lower value
# How it was run: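 Stage III–V gametocytes of P. falciparum 3D7 were seeded at 20,000 cells/well onto pre-dispensed compounds. After 72 h, 37 °C, 5% CO2, alamarBlue was added for another 24 h.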
# [19] = qHTS assay for cell viability of HEK293 cells (AID 743288); details: ATP luminescence (CellTiter-Glo), 18 h, stronger effect = lower value; note: % is set by controls: 0 for no effect and ±100 for the full control effect; nearly all actives have a fitted effect of over 50% in size
# How it was run: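 Parental HEK293 cells were seeded at 2,000 cells/well, rested at least 5 h at 37 C, then exposed to compounds in DMSO for 18 h at 37 C. Viability was read as ATP-dependent luciferase luminescence after 30 min at room temperature.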
# [20] = qHTS assay for cell viability of the p53RE-bla HCT-116 cell line (AID 743292); note: % is set by controls: 0 for no effect and ±100 for the full control effect; nearly all actives have a fitted effect of over 55% in size
# How it was run: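 Compound-exposed HCT-116 (p53RE-bla) cells, 4,000 per well, were kept 16 h at 37 C following a 5 h preincubation. Cell number was estimated from total ATP by CellTiter-Glo luminescence read after 30 min at room temperature.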
# [21] = biological target: Cytochrome P450 2C9 (Homo sapiens) (UniProt P11712); assay: Cytochrome P450 family 2 subfamily C member 9 (CYP2C9) small molecule antagonists: luciferase biochemical (cell-free) qHTS assay (AID 1645842; active = well fitted curve in the direction sought with a large enough effect in the repeat runs; an effect the other way counts as inactive or inconclusive; note: % is set by controls: 0 for no effect and ±100 for the full control effect; nearly all actives have a fitted effect of over 55% in size)
# How it was run: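 Luminescence, after 20 min with luciferin detection reagent, reflected CYP2C9 turnover during a 1 h NADPH-driven reaction at 37C. Enzyme-substrate mix contained 0.4% bovine serum albumin and was preincubated with compound 10 min at room temperature.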
# [22] = biological target: Nuclear receptor subfamily 1 group I member 2 (Rattus norvegicus) (UniProt Q9R1A7); assay: qHTS assay for small molecule activators of the rat pregnane X receptor (rPXR) signaling pathway (AID 651751; call rule not given here; note: 0% is about no effect); details: rPXR reporter cells, luciferase (One-Glo), 24 h
# [23] = Primary qHTS for inhibitors of nuclear receptor binding SET domain protein 2 (NSD2) in an isogenic RCH-ACV NSD2 p.E1099K mutant (9B) (AID 1645876); note: potency is the fitted concentration of half-maximal effect; nearly all actives have a fitted effect of over 70% in size
# [24] = Primary qHTS for inhibitors of nuclear receptor binding SET domain protein 2 (NSD2) in an RCH-ACV wild type WT cells (2C) (AID 1645877); note: potency is the fitted concentration of half-maximal effect; nearly all actives have a fitted effect of over 70% in size
# [25] = biological target: Catechol O-methyltransferase (Homo sapiens) (UniProt P21964); assay: Confirmatory Screen for Target Class Profiling of Small Molecule Inhibitors of Methyltransferases (AID 1745852); details: MTase-Glo luminescence, SAH detection, recombinant enzyme; measured here: COMT max response; stronger effect = lower value
# [26] = biological target: Guanidinoacetate N-methyltransferase (Homo sapiens) (UniProt Q14353); assay: as above; details: MTase-Glo luminescence, SAH detection, recombinant enzyme; activity change, negative = inhibition: at 57.3 µM (top of the series) unless noted
# [27] = biological target: Nicotinamide N-methyltransferase (Homo sapiens) (UniProt P40261); assay: as above; details: MTase-Glo luminescence, SAH detection, recombinant enzyme; measured here: NNMT max response; stronger effect = lower value
# [28] = biological target: Phenylethanolamine N-methyltransferase (Homo sapiens) (UniProt P11086); assay: as above; details: MTase-Glo luminescence, SAH detection, recombinant enzyme; measured here: PNMT max response; stronger effect = lower value
# [29] = biological target: Glutathione peroxidase 1 (Homo sapiens) (UniProt P07203); assay: Primary qHTS Assay for Inhibitors of Recombinant Selenoprotein Glutathione Peroxidase 1 (GPX1) (AID 1845191); note: % is set by controls: 0 for no effect and ±100 for the full control effect; nearly all actives have a fitted effect of over 65% in size
# How it was run: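 Recombinant GPX1 (10 nM final) was preincubated with compound for 30 min at room temperature, then reacted with 1 mM GSH, 0.5 mM CHP, 0.5 mM NADPH and 100 nM glutathione reductase; NADPH fluorescence (340/450 nm) was read at 0 and 15 min.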
# [30] = qHTS for Inhibitors of Ubiquitin-specific Protease USP2a Using CHOP2 as the Reporter: K633 Counterscreen (AID 652168); note: % of control where 0% means no effect
# How it was run: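 Cell-free interference counterscreen without USP2a: compounds pinned into enzyme-free buffer (20 mM Tris pH 8, 2 mM beta-mercaptoethanol, 0.05% Chaps), then DiUb K48-4IQF substrate added (100 nM stock); fluorescence read kinetically, Ex 525/Em 598.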
# [31] = biological target: Ubiquitin carboxyl-terminal hydrolase 2 (Homo sapiens) (UniProt O75604); assay: qHTS for Inhibitors of Ubiquitin-specific Protease USP2a Using CHOP2 as the Reporter: K484 Substrate (AID 652173); details: USP2 cleavage of DiUb K48 IQF substrate, fluorescence;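 note: cleavage of internally quenched K48 di-ubiquitin substrate measured as rising fluorescence over time; potency is the fitted concentration of half-maximal effect; nearly all actives have a fitted effect of over 70% in size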
# How it was run: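 USP2 (dispensed at 5 nM) was pinned with compounds, then DiUb K48 internally quenched fluorescent substrate (dispensed at 100 nM) was added. The buffer was 20 mM Tris pH 8, 2 mM beta-mercaptoethanol and 0.05% CHAPS. Cleavage was read kinetically as rising fluorescence, Ex 525/Em 598.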
# [32] = biological target: N-terminal Xaa-Pro-Lys N-methyltransferase 1 (Homo sapiens) (UniProt Q9BV86); assay: Confirmatory qHTS for Inhibitors of N-terminal methyltransferase 1 (NTMT1): MTaseGlo Assay (AID 1645874); note: potency is the fitted concentration of half-maximal effect; nearly all actives have a fitted effect of over 65% in size
# How it was run: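 Luminescent MTase-Glo read-out of SAH. 125 nM NTMT1, 100 uM SAM, 1 uM SPKRIA substrate, 30 min RT reaction after 15 min compound preincubation. Normalized to no-enzyme and DMSO controls; Hill fit.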
# Sequence of Thyroid hormone receptor beta (Homo sapiens) (P10828 whole entry, looked up): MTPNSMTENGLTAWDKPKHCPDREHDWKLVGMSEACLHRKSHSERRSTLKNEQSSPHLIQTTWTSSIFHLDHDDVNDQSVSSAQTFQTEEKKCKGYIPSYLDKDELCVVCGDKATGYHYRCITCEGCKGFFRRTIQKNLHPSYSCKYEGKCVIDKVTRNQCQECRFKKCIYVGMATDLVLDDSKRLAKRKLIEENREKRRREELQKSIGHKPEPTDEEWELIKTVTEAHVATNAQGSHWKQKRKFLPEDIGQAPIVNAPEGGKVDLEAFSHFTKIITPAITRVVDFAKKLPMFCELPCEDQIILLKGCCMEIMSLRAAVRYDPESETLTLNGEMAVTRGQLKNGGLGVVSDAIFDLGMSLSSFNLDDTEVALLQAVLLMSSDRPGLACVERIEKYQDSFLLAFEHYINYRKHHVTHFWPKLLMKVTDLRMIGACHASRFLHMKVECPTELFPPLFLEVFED
# Sequence of Vitamin D3 receptor (Homo sapiens) (P11473 whole entry, looked up): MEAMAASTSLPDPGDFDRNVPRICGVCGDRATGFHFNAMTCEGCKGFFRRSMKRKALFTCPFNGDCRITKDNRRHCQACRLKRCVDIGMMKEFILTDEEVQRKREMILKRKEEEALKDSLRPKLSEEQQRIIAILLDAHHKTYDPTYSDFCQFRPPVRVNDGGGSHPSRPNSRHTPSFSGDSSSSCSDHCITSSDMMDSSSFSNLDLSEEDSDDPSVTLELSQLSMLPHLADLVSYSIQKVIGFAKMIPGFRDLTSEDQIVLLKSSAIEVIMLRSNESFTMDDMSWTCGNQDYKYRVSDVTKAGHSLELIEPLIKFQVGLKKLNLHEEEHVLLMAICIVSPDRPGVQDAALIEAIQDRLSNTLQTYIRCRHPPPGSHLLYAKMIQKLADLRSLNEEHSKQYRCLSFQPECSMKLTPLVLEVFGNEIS
# Sequence of Phenylethanolamine N-methyltransferase (Homo sapiens) (P11086 whole entry, looked up): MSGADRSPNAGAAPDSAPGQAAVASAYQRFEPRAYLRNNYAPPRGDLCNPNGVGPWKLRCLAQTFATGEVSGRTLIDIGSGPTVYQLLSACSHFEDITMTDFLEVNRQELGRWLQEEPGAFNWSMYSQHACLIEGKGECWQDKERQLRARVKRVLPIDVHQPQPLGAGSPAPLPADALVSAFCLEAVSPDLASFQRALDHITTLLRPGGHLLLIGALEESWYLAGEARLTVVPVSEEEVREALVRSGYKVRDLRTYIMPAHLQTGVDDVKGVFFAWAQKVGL
# Sequence of Glucocorticoid receptor (Homo sapiens) (P04150 whole entry, looked up): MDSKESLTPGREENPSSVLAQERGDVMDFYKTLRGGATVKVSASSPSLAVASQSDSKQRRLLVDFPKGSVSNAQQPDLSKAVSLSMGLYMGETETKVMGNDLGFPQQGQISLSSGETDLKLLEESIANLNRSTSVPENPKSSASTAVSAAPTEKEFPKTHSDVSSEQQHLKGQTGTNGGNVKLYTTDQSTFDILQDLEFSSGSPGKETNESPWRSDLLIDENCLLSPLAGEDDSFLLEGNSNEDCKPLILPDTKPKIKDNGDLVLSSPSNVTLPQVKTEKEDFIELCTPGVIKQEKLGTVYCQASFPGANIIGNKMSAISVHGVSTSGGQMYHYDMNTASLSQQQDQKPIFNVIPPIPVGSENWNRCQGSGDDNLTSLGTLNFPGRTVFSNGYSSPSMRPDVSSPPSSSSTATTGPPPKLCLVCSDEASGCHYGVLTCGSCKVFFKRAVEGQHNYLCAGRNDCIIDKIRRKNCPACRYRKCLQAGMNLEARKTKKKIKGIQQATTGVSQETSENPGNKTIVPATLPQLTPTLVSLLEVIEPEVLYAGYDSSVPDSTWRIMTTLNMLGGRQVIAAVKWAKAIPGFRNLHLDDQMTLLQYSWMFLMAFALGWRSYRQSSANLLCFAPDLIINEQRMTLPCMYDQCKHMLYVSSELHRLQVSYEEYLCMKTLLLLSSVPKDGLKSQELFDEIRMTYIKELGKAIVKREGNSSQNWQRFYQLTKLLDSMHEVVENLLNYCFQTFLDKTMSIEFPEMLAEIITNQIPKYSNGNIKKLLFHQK
# Sequence of Nicotinamide N-methyltransferase (Homo sapiens) (P40261 whole entry, looked up): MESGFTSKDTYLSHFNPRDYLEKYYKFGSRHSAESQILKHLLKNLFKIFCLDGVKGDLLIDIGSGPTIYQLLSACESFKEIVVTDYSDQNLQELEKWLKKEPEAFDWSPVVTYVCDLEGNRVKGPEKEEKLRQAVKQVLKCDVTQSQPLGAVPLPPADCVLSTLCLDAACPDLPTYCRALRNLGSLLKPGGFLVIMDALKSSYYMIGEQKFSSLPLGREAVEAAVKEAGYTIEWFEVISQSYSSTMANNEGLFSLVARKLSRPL
# Sequence of Peroxisome proliferator-activated receptor gamma (Homo sapiens) (P37231 whole entry, looked up): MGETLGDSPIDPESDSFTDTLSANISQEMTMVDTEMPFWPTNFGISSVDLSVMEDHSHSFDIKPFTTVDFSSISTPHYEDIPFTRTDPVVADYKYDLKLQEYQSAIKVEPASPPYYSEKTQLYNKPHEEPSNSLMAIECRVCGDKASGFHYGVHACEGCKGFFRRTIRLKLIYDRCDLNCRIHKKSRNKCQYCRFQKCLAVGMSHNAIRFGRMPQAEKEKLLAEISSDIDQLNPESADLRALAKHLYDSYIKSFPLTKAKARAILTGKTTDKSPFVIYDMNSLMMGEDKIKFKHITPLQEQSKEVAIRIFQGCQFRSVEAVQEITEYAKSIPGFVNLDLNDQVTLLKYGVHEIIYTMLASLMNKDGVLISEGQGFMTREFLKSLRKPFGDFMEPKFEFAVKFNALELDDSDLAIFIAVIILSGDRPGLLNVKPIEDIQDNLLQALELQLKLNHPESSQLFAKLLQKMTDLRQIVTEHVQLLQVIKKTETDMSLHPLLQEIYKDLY
# Sequence of Cytochrome P450 2C9 (Homo sapiens) (P11712 whole entry, looked up): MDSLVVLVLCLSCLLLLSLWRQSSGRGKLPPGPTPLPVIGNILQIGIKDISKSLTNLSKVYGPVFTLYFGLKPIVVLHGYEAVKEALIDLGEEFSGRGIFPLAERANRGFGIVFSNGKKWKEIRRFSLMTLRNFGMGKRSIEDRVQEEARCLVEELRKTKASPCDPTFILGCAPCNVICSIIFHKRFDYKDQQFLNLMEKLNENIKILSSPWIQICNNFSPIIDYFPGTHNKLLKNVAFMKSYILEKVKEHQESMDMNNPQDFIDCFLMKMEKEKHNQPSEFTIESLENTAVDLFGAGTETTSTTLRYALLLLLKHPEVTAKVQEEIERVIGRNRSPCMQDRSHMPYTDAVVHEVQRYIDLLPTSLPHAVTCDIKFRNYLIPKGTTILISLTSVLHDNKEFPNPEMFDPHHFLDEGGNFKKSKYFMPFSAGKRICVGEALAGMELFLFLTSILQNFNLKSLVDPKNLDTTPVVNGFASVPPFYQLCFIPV
# Sequence of Ubiquitin carboxyl-terminal hydrolase 2 (Homo sapiens) (O75604 whole entry, looked up): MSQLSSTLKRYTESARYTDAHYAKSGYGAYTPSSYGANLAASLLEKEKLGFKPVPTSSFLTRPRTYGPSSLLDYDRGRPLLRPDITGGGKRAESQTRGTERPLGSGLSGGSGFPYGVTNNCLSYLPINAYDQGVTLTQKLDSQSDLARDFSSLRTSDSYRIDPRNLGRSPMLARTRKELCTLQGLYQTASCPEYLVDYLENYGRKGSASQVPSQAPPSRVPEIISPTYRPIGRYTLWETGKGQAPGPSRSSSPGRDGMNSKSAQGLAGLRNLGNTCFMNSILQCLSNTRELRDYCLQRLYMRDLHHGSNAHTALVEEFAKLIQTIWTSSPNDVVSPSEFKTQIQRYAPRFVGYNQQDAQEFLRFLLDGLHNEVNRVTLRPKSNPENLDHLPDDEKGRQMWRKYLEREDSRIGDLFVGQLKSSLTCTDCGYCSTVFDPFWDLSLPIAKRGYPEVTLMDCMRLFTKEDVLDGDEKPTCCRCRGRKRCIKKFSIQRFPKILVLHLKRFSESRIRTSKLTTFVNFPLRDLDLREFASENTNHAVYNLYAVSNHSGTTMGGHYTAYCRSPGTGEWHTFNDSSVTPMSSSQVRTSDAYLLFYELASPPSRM
# Sequence of Luciferin 4-monooxygenase (Photinus pyralis) (P08659 whole entry, looked up): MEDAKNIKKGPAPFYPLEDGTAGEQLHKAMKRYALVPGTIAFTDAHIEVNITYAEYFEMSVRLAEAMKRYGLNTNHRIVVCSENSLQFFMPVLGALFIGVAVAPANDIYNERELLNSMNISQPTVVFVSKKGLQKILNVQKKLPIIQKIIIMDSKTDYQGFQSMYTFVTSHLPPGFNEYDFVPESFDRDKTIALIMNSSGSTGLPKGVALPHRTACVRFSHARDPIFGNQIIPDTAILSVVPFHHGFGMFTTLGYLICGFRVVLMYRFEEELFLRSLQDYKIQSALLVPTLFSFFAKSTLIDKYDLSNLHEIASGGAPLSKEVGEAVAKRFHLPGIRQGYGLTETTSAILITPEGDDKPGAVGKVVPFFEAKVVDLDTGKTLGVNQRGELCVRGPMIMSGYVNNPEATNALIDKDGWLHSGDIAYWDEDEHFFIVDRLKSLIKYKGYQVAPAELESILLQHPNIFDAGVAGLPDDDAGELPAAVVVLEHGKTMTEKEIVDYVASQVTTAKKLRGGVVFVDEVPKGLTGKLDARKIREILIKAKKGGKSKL
# Sequence of Retinoic acid receptor RXR-alpha (Homo sapiens) (P19793 whole entry, looked up): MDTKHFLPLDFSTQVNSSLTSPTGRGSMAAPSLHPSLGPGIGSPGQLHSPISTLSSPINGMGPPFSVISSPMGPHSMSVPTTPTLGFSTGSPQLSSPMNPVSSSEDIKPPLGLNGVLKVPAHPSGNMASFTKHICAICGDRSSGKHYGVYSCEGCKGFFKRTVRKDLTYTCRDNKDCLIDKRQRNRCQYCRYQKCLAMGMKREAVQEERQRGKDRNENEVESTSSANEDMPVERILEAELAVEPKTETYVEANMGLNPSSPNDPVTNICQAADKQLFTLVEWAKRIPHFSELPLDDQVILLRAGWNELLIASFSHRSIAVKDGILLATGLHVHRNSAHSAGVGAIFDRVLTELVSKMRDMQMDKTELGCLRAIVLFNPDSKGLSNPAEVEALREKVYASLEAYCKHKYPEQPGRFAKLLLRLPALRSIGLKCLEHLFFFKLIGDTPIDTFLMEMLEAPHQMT
smiles,measurement,setting,value
CCCOC(=O)c1cc(O)c(O)c(O)c1,outcome,[1],inactive
same,activation,[2],-7.56% (inactive)
same,max response,[3],51.1%
same,outcome,[4],inactive
same,outcome,[5],inactive
same,outcome,[6],inactive
same,outcome,[7],inactive
same,max response,[8],14.7%
same,outcome,[9],inactive
same,outcome,[10],inactive
same,activity change % (negative = inhibition),[11],5.53% (inactive)
same,Potency,[12],inactive
same,Potency,[13],9.69 µM (active)
same,activation,[14],-0.803% (inactive)
same,activation,[15],4.88% (inactive)
same,max response,[16],0.0423% (inactive)
same,max response,[17],-15.7% (inactive)
same,max response,[18],14.7% (inactive)
same,max response,[19],-23.3% (inactive)
same,outcome,[20],inactive
same,Potency,[21],inactive
same,max response,[22],-2.93% (inactive)
CCN1CCN(c2ccc(Nc3ccc(-c4ccc(C(N)=O)cc4)n4ncnc34)cc2)CC1,Potency,[23],9.2 µM (active)
same,Potency,[24],7.31 µM (active)
same,activity,[25],-0.444%
same,"activity change, negative = inhibition",[26],0%
same,activity,[27],-65.3%
same,activity,[28],-8.41%
same,Potency,[29],inactive
Cc1ccc(S(=O)(=O)Nc2cnccc2C(=O)Nc2nc(-c3cccc(C)c3)cs2)cc1,outcome,[30],inactive
same,Potency,[31],1.37 µM (active)
same,Potency,[32],17.3 µM (active)

# From PubChem BioAssay (NCATS)
